Laboratory results reported in PubChem BioAssay (NCI).
About 79,000 compounds went through this panel and 15% of them were active in at least one assay; those are over-represented in the sample as a whole. Cut-off read from the data, not from the text of the source: active = growth inhibition above about 70%; inactive = the rest.

How the values were obtained:
[1] = NCI Yeast Anticancer Drug Screen. Data for the rad50 strain (AID 155);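 note: 0% = growth of vehicle-only cultures of the same strain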; details: S. cerevisiae rad50 strain growth inhibition; at 50.0 µM; hits give high values
Summary of the method: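 Compounds were tested on a yeast strain with an engineered DNA damage repair alteration; the reported value is growth inhibition normalised to vehicle treatment.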

[2] = NCI Yeast Anticancer Drug Screen. Data for the mec2-1 strain (AID 157); details: S. cerevisiae mec2-1 strain, at 50.0 µM, hits give high values
Summary of the method: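 Mutant yeast (mec2-1) grown with compound; growth inhibition relative to vehicle control reported.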

[3] = NCI Yeast Anticancer Drug Screen. Data for the sgs1 mgt1 strain (AID 161);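 note: 0% = growth of cultures given vehicle only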; details: S. cerevisiae sgs1 mgt1 strain, at 50.0 µM, hits give high values
Summary of the method: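 Yeast cells carrying a defined DNA-repair defect were exposed to test compounds. Growth inhibition was measured relative to vehicle-treated controls.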

[4] = NCI Yeast Anticancer Drug Screen. Data for the cln2 rad14 strain (AID 165);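 note: 0% = growth equal to vehicle treated cultures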; details: S. cerevisiae cln2 rad14 strain, at 50.0 µM, hits give high values
Summary of the method: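 Readout is yeast growth inhibition versus vehicle-treated controls, using a strain with cln2 and rad14 alterations exposed to compound.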

[5] = NCI Yeast Anticancer Drug Screen. Data for the bub3 strain (AID 167); details: S. cerevisiae bub3 mutant strain, at 50.0 µM, hits give high values
Summary of the method: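 Growth of a checkpoint-deficient yeast mutant is measured after compound exposure. Values represent inhibition relative to vehicle.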

[6] = NCI Yeast Anticancer Drug Screen. Data for the mlh1 rad18 strain (AID 175); details: S. cerevisiae mlh1 rad18 strain growth inhibition; at 50.0 µM; hits give high values
Summary of the method: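 Genetically defined yeast (DNA repair-deficient) exposed to compounds; growth inhibition determined relative to vehicle.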

Measured: growth inhibition

COC1OC(=O)c2cccc3cccc1c23 (stereo not drawn)
inactive: [1] -9.3% | [2] -14.8% | [3] -8.2% | [4] -7.5% | [5] -2.4% | [6] -18.7%

COC(=O)C(C#N)(CCc1ccc([N+](=O)[O-])cc1)CCc1ccc([N+](=O)[O-])cc1
inactive: [1] 14.8% | [2] -4.25% | [3] 3% | [4] -6.7% | [5] 5.6% | [6] 25.9%

CCCNc1cc2c(cc1Br)-c1ccccc1C2=O
inactive: [1] -18.8% | [2] -3% | [3] -10.2% | [4] -16.1% | [5] 19.1% | [6] -0.65%

N#C/C(=C/c1cccs1)c1ccc(Cl)cc1
inactive: [1] -4.6% | [2] -15.2% | [3] -11.8% | [4] -21.1% | [5] -16.1% | [6] 1.85%

Cc1cccc(Nc2nc(NNC(=O)Cc3ccccc3)nc(NNC(=O)c3ccncc3)n2)c1
inactive: [1] 17.4% | [2] -12.9% | [3] 42.2% | [4] 33.4% | [5] 22.6% | [6] 18.8%

CCCCCCCCCCCCCCC(O)CO (stereo not drawn)
inactive: [1] -11.3% | [2] -12.7% | [3] -4.45% | [4] -102% | [5] -27.1% | [6] -20.9%

CC(/C=C/c1ccccc1)=N\N=C(C)\C=C\c1ccccc1
inactive: [1] 0.45% | [2] -20.2% | [3] -31.4% | [4] 20.9% | [5] -37.8% | [6] -23.4%

O=C(O)c1ccc(Cl)cc1C(=O)c1ccc(Cl)cc1
inactive: [1] 1.25% | [2] 8.75% | [3] -2.55% | [4] -42.9% | [5] -1.7% | [6] -13.1%

CC(C)=NNC(=O)c1ccccc1CC(O)(c1ccccc1)c1ccccc1
inactive: [1] 22.1% | [2] 5.25% | [3] 10.2% | [4] -35.6% | [5] -24.4% | [6] 15.2%

CCC(O)CNCc1ccnc2ccc(OC)cc12 (stereo not drawn)
inactive: [1] 3.3% | [2] 2.9% | [3] 0.45% | [4] -45.4% | [5] -4.1% | [6] -12.1%

Cn1nnc(C(=O)O)n1
inactive: [1] -7.75% | [2] -4.35% | [3] -4.7% | [4] -19.8% | [5] -11.4% | [6] -10.8%

CCCOCN1COCN=C1NC#N
inactive: [1] 28.8% | [2] 12.3% | [3] -4.7% | [4] -0.05% | [5] 5.65% | [6] 5.75%

Cc1cc2c3ccccc3n(C)c2c2c1C(=O)c1ccccc1C2=O
inactive: [1] 15.8% | [2] 28% | [3] 3.3% | [4] 5.45% | [5] 17.4% | [6] 11.2%

Cc1c(C#N)c2n(c1C)CC(=O)N2
inactive: [1] 7.85% | [2] 0.45% | [3] 2.8% | [4] -0.85% | [5] -20.4% | [6] -33.9%

CO[C@@H]1C2C3c4ccccc4C(c4ccccc43)C2[C@H](OC)[C@H]2OC(c3ccccc3)O[C@H]21 (stereo partly drawn)
inactive: [1] -13.4% | [2] -14.9% | [3] 7.15% | [4] 10% | [5] 2.15% | [6] -2.65%

O=c1cc(C=Nc2cccc(Br)c2)[nH]c(=S)[nH]1
inactive: [1] -4.4% | [2] -17.4% | [3] -15.4% | [4] -24.8% | [5] -10.1% | [6] -10%

C=CC/C=C/CCC
inactive: [1] 34.6% | [2] -2.7% | [3] -7.85% | [4] -21.8% | [5] -2.4% | [6] -9.7%

COc1ccc(NC(=O)c2cc3cc(N=Nc4ccc(Br)cc4)ccc3oc2=O)cc1
inactive: [1] -30.9% | [2] 14.4% | [3] -15.2% | [4] 0.05% | [5] -28.5% | [6] -17.6%

CCCCCCCCCCCCCCCCCC[N+](C)(C)Cc1c(Cl)c(Cl)c(Cl)c(Cl)c1Cl
inactive: [1] 10.8% | [2] 8.9% | [3] 20.4% | [4] -18.9% | [5] 24.6% | [6] 1.65%

N#C/C(=C/N1CCNC1=S)C(N)=O
inactive: [1] 4.95% | [2] 5% | [3] 9.5% | [4] 23.9% | [5] -2.8% | [6] 12.4%

CCCCCC1CC[N-]CC1.CCCCCC1CC[N-]CC1.N#C[S-].N#C[S-].[Cu]
inactive: [1] 33.4% | [2] 12.7% | [3] 5% | [4] -33.1% | [5] -16.7% | [6] 24.1%

C[C@]12CCC(=O)C=C1CC[C@@H]1[C@@H]2C(=O)C[C@@]2(C)[C@H]1CC[C@]2(O)C(=O)C=O
inactive: [1] -5% | [2] -1.4% | [3] 13.8% | [4] 16.9% | [5] -10.8% | [6] 2.45%

S=C(OCCCCCn1cnc2c(=S)nc[nH]c21)Oc1ccccc1
inactive: [1] -13% | [2] 16% | [3] 7.1% | [4] -45.8% | [5] -5.25% | [6] -12.7%

CC(=O)OCC1OC(n2c(N)c(C#N)c(-c3ccccc3)c(C#N)c2=S)C(OC(C)=O)C(OC(C)=O)C1OC(C)=O (stereo not drawn)
inactive: [1] 13.4% | [2] 11.2% | [3] -21.9% | [4] -8.8% | [5] -14.7% | [6] -60.2%

C/C(CC1CC=CCC1)=N\NC(N)=O (stereo not drawn)
inactive: [1] -16.1% | [2] -4.7% | [3] -2.6% | [4] -20.5% | [5] -3.8% | [6] 30.8%

c1ccc(C2OCCO2)cc1
inactive: [1] 4.05% | [2] -15.2% | [3] -6.7% | [4] 6.6% | [5] -0.2% | [6] 10.4%

COC(=O)C1(O)CC(=O)CCC1c1ccc(OC)cc1 (stereo not drawn)
inactive: [1] 9.75% | [2] -1.35% | [3] -14.8% | [4] -10.3% | [5] -38% | [6] -17.1%

[Cl][Eu]([Cl])[Cl]
inactive: [1] 22.4% | [2] 17.9% | [3] 24.2% | [4] 42.9% | [5] 34.2% | [6] 19.8%

COc1ccc(-c2cc(=O)c3cccnc3[nH]2)cc1
inactive: [1] 30.1% | [2] 12.9% | [3] 32.4% | [4] 0.7% | [5] 12.2% | [6] 21.1%

Cc1ccc(S(=O)(=O)n2nc(C3OC(CO)C(O)C3O)c(O)c2C(N)=O)cc1 (stereo not drawn)
inactive: [1] -36.5% | [2] 16.6% | [3] -14.8% | [4] 38.1% | [5] -3% | [6] 22.8%

Nc1c(C(=O)O)cccc1C(=O)O
inactive: [1] 5.25% | [2] -18.6% | [3] -11.7% | [4] 0.55% | [5] 4.1% | [6] 6.75%

COc1ccc(Cc2cn(C)cc(Cc3ccc(OC)cc3)c2=O)cc1
inactive: [1] 4.7% | [2] 0.8% | [3] 7.15% | [4] -7.45% | [5] -1.2% | [6] -4.45%

Cc1cccc(NC(=O)Nc2cccc(Cl)c2Cl)n1
inactive: [1] 15.9% | [2] 13.7% | [3] 13.6% | [4] 15.1% | [5] 23.9% | [6] 18.6%

CN1CCCCC1CCN1CCCCC1 (stereo not drawn)
inactive: [1] -38.9% | [2] -10.2% | [3] -7.8% | [4] -39.5% | [5] -17.9% | [6] 1.3%

CC(C)=CC1C(COCc2cc3c(cc2Br)OCO3)C1(C)C (stereo not drawn)
inactive: [1] -12.3% | [2] -9.45% | [3] 3% | [4] -34.2% | [5] -7.05% | [6] -3.95%

COc1ccccc1NC(=O)C1=C(C)NC(C)=C(C(=O)Nc2ccccc2OC)C1c1c(Cl)cccc1Cl
inactive: [1] 15.6% | [2] 3.75% | [3] -11.8% | [4] -6.05% | [5] 0.2% | [6] 26.6%

O=C(SCc1ccccc1)N(c1ccccc1)c1ccccc1
inactive: [1] -0.55% | [2] 11.9% | [3] 0% | [4] 22.4% | [5] 12.4% | [6] 5.3%

Cc1ccc(-n2cnc3c(N/N=C4\SCC(=O)N4c4ccccc4)ncnc32)cc1
inactive: [1] 41.2% | [2] 17.6% | [3] 40.2% | [4] 15.1% | [5] 49.2% | [6] 35%
